PubChem BioAssay AID1259324 (C. David Weaver Laboratory, Vanderbilt University, 2017)
Out of some 34,000 compounds screened, fewer than 10 were called active.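 How the source made its calls: active means primary screen hit, no activity in plain HEK293 cells, and in GIRK2-only cells above 5% efficacy rising with concentration; inactive means the rest, including fluorescent compounds.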 A selection follows.

Target: G protein-activated inward rectifier potassium channel 2 (Homo sapiens) (UniProt P48051)
Sequence (P48051 whole entry, looked up): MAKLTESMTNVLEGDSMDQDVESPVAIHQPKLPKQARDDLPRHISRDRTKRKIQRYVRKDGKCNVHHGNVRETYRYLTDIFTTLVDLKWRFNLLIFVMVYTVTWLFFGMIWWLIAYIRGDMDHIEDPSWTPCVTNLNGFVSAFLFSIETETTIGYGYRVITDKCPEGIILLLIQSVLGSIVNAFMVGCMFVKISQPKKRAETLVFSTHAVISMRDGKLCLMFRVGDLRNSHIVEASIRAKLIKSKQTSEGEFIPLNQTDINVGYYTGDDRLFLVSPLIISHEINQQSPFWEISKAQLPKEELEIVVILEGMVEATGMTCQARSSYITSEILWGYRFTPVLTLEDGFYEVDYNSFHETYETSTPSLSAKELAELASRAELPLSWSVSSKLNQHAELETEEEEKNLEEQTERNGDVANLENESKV
Test: activators of NPY4-receptor-primed GIRK2 channels, summary, cell-based, HEK293, thallium flux (AID 1259324)
Details: HEK293 GIRK2/NPY4 cells, thallium flux fluorescence

outcome, inactive:
Cc1ccc(-n2ccnc2N2CCN(C(=O)c3ccccc3)CC2)cc1
CS(=O)(=O)N1CCC(C(=O)Nc2nc3ccc(F)cc3s2)CC1
Cc1nc(-c2cccc(NC(=O)Cc3c(C)[nH]c(=O)[nH]c3=O)c2)cs1
COc1cc(COCC2CCN(C(=O)/C=C/c3ccccc3Cl)CC2)cc(OC)c1
O=C(c1ccc([N+](=O)[O-])o1)N1CCN(Cc2nnnn2-c2ccc(F)c(F)c2)CC1
CC(C)(C)CN(C(=O)c1ccco1)c1ccncc1
COc1ccccc1CNC(=O)C1CN(C(C)=O)C1
Cc1ccccc1C(=O)NCCNC(=O)c1ccc(NC(=O)C(C)C)cc1
O=C(Nc1cccs1)N1CCN(c2ccc(-c3ccco3)nn2)CC1
CC(C)CCn1nc2ccc(S(=O)(=O)N3CCOCC3)cn2c1=O
Cn1nnc2c(N3CCN(C(=O)NCCOc4ccccc4)CC3)ncnc21
COc1ccc(NC(=O)C(=O)NCCC(c2ccccc2)c2ccccc2)c(OC)c1
Cc1ccc(Nc2ccc(NC(=O)/C=C/c3ccccc3)cc2)nn1
CCOc1cccc2sc(N(CCN3CCOCC3)C(=O)c3ccco3)nc12
COc1ccc(C=O)cc1Cn1c(=O)n(CCCCC(=O)NCC(C)C)c(=O)c2ccccc21
COc1cc(OC)cc(-n2c(-c3ccco3)nc3nc4ccccc4nc32)c1
Cc1ccc2nc(C3CC(=O)N(c4ccccc4)C3)[nH]c2c1 (configuration not stated)
COc1ccc(CCNC(=O)Cn2nc(-c3ccc(Cl)cc3)ccc2=O)cc1
O=C(NN1CCOCC1)c1ccc(N2CCC(Cc3ccccc3)CC2)nn1
CS(=O)(=O)N1CCCCC1C(=O)Nc1nc(-c2ccccn2)cs1 (configuration not stated)
O=C(NCCCN1CCOC(c2ccccc2)C1)c1cc2ccccc2oc1=O (configuration not stated)
COc1ccc(NC(=O)NCC(C)(O)C2CC2)cc1OC (configuration not stated)
CSc1cccc(NC(=O)NCCNc2cc(-n3cccn3)ncn2)c1
CSc1ccccc1CN1CCC(CNC(=O)c2ccc(S(=O)(=O)N(C)C)cc2)CC1
COc1ccc(N2C(=O)CN(CCC3=CCCCC3)C3CS(=O)(=O)CC32)cc1Cl (configuration not stated)
COc1cc(NC(=O)CSC2=NC3(CCCC3)N=C2c2ccccc2)cc(OC)c1
Cc1ccc(N2CC(C(=O)NCC3CCN(S(=O)(=O)C4CC4)CC3)CC2=O)cc1C (configuration not stated)
Cc1cc(-c2nnc(NC(=O)C(c3ccccc3)c3ccccc3)o2)nn1C
CCOC(=O)CNC(=O)C1COCC(=O)N1Cc1ccccc1 (configuration not stated)
COc1ccc(CCNC(=O)CCc2sc(C)nc2-c2cccs2)cc1
O=S(=O)(N1CCCCCC1)N1CCN(c2ccccc2F)CC1
CCOC(=O)c1cn[nH]c1S(=O)(=O)NCc1ccccn1
CSc1cccc(-n2nnc(C(=O)OCc3nc(-c4ccccc4)oc3C)c2C)c1
CN(C)C(CNC(=O)C(C)(C)C)c1ccccc1Cl (configuration not stated)
CC(C)CCn1nc2ccc(S(=O)(=O)N3CCCCC3)cn2c1=O
COc1ccc(NC(=O)Cn2cc(-c3ccccc3)c(N(C)C)n2)cc1OC
Cc1cc(NC(=O)C(=O)c2c(C)[nH]c3ccccc23)n(-c2nc(-c3cccs3)cs2)n1
COc1ccc(NC(=O)c2ccccc2SC)cc1N1CCCCC1=O
Cc1cc(-c2nnc(NC(=O)c3ccc(S(=O)(=O)N4CCCC4)cc3)o2)n(C)n1
COC(=O)c1ccc(OC)cc1CN1C(=O)N(c2cc(F)ccc2F)S(=O)(=O)c2ccccc21
Cc1ccc(Nc2ccc(NC(=O)c3ccc(Br)o3)cc2)nn1
Cc1csc(NC(=O)CSc2nc(=O)n(N3CCN(C)CC3)c3c2CCC3)n1
Cc1nnc(CNC(=O)C(C)n2nnc3ccccc3c2=O)o1 (configuration not stated)
O=C(NCCN1CCOCC1)C(=O)NCC(F)(F)F
CC(=O)N1CCN(S(=O)(=O)c2ccc(C(=O)NCc3cccnc3)cc2)CC1
COc1cc(C(=O)Nc2ccc3c(c2)N(C(=O)C2CC2)CCC3)cc(OC)c1OC
CC(Sc1ccnc2c1c(=O)n(C)c(=O)n2C)C(=O)O (configuration not stated)
Cn1nc(NC(=O)C(C)(C)Oc2ccc(Cl)cc2)c2c1NC(=O)CC2c1ccco1 (configuration not stated)
CS(=O)(=O)c1ccc(NC(=O)c2ccc(Cl)c(S(=O)(=O)N3CCOCC3)c2)cc1
CCOC(=O)Nc1nc(CC(=O)Nc2ccc(OC)cc2)cs1
O=C(NCc1ccc(Cl)cc1)C(=O)NCC1CCN(C(=O)c2cccnc2)CC1
Cc1cc(S(=O)(=O)NCC(O)c2ccc(C(F)(F)F)cc2)ccc1F (configuration not stated)
Cc1ccc(Oc2ccc(N(C)C(=O)c3cccc(F)c3)cc2)nn1
CCOc1ccc(-c2cc(=O)n(CCCC(=O)Nc3cc(C)ns3)cn2)cc1
Cc1noc(C)c1S(=O)(=O)N1CCN(Cc2nc(-c3ccco3)cs2)CC1
CC1CCN(c2oc(-c3ccc(S(=O)(=O)N(C)Cc4ccccc4)cc3)nc2C#N)CC1
O=C(NCC1CCN(S(=O)(=O)C2CC2)CC1)c1ccccn1
CCOC(=O)C(CC)Sc1ccnc2c1c(=O)n(C)c(=O)n2C (configuration not stated)
CN1CCN(C(CNC(=O)C(=O)NCc2ccc(Cl)cc2)c2cccn2C)CC1 (configuration not stated)
CCN1CCc2nc(-c3ccccc3)n(CC(=O)Nc3cccc(Cl)c3C)c(=O)c2C1
CC(C)C(=O)N1CCCc2ccc(NC(=O)C(=O)NCCCc3ccccc3)cc21
CCOc1ccc(NS(=O)(=O)c2cccc(OC)c2)cc1
COc1cc(S(=O)(=O)N2CCN(CCO)CC2)ccc1Cl
O=C(N1CCC(c2cccs2)CC1)C1(c2ccc(F)cc2)CC1
CS(=O)(=O)N1CCN(Cc2nnnn2-c2ccc(F)cc2)CC1
CCn1c(SCC(=O)N(C)c2ccccc2)nnc1-c1cn(C)nc1OC
O=C(NCCN1CCC(c2cccs2)CC1)C(=O)Nc1ccc2c(c1)OCO2
